ChEMBL document CHEMBL4513216, “Probing the Open Global Health Chemical Diversity Library for Multistage-Active Starting Points for Next-Generation Antimalarials” (ACS Infect Dis, 2020)
The campaign covered roughly 65,000 compounds. About 2,100 (3.2%) showed an effect of 50% or more. The median lay at about -52%. For the sample, strong results were picked, then their nearest neighbours and some compounds at random.

What follows are molecules tested on Plasmodium falciparum (assay: Screen against P. falciparum Asexual Blood Stage (ABS), at 5uM). Settings: tested at 5 uM.
Assay type: functional, Dd2
With COc1ccccc1NC(=O)CC(C)NCCc1sc(C)nc1C (stereo unspecified) the INHIBITION was 22.2%.
c1cc(-c2cnccn2)cc(-c2ccn(CCN3CCCCC3)n2)c1 gave an INHIBITION of 43.8%.
Molecule Cc1cc(C(=O)N2CCCC(O)(CN3CCCC3)C2)ccc1Cl (stereo unspecified) has an INHIBITION of -21.4%.
COc1ccc(C[C@H]2CN(c3cc(OC)ncn3)CC[C@@H]2OC)cc1 gave an INHIBITION of -0.505%.
CC(C)(O)CCc1ccc(C(=O)N2Cc3cnn(CCO)c3C2)cc1 was tested, and the INHIBITION was -86.5%.
CC(C)CNC(=O)c1c(-n2cnnn2)sc2c1CCCC2 gave an INHIBITION of -47.3%.
For Cc1cc(F)ccc1C(=O)N1C[C@@H]2COC[C@]2(CN(C)C)C1, the INHIBITION was -31.2%.
c1ccc(Cc2noc(CCNC3CCOC4(CCOCC4)C3)n2)cc1 (stereo unspecified) gave an INHIBITION of -43.3%.
CCC(CN1CCCC1)n1cncc1-c1cnn(-c2ccc(F)cc2)c1 (stereo unspecified) was tested, and the INHIBITION was 43%.
CCN1CCN2CCCN(S(=O)(=O)c3ccc(C)cc3C)C2C1=O (stereo unspecified) showed an INHIBITION of 64.3%.
Molecule CNc1nc(N2CCN(CC=C(C)C)C(CCO)C2)nc2c1CCC2 (stereo unspecified) has an INHIBITION of -7.97%.
NC(=O)C1CCN(c2nc3nccc(-c4ccccc4)c3c(=O)[nH]2)CC1 was tested, and the INHIBITION was -99.6%.
In the case of CNS(=O)(=O)c1cccc(C(C)NCc2ccsc2)c1 (stereo unspecified), the INHIBITION is reported as 67.2%.
Cc1nn(C)c(C)c1C1CCCN1Cc1cccc(OCC(N)=O)c1 (stereo unspecified) showed an INHIBITION of -22.6%.
Molecule COC(=O)c1cc(C(=O)N2CCC(C)CC2)n(-c2ccccc2)n1 has an INHIBITION of 43.3%.
Molecule CC(C)c1nn(C)c(N2CCOCC2)c1CNCc1cscn1 has an INHIBITION of -72.2%.
In the case of Cn1ccnc1SCCNC1CCN(c2ncccn2)CC1, the INHIBITION is reported as -11.4%.
CCOCc1cncc2c1CCN(C(=O)c1cscn1)C2 was tested, and the INHIBITION was -43.3%.
Work on CC1CCN(C(=O)CN(Cc2ccco2)C2CC2)CC1 yielded an INHIBITION of -115%.
With CCCc1noc(CCCC(=O)N2CCCC2c2cnn(C)c2)n1 (stereo unspecified) the INHIBITION was -37%.
Molecule CC(OCC1CC1)C(=O)Nc1ncccc1I (stereo unspecified) has an INHIBITION of -86.5%.
Molecule Cc1cc(NCCN2CCNC2=O)nc2cc3c(cc12)CCC3 has an INHIBITION of -14.4%.
Work on CC(C)(C)n1nnnc1CN(CCc1ccccc1)Cc1ccccc1 yielded an INHIBITION of 20.2%.
For Cc1ccc2c(c1)CCC2NCc1c(C)nn(C)c1N1CCOCC1 (stereo unspecified), the INHIBITION was 64.2%.
In the case of COc1ccc(CNCC2CCN(CCO)CC2)cc1F, the INHIBITION is reported as 58.2%.
Work on O=C(O)c1cccnc1CN1CCCC1CCc1ccccc1 (stereo unspecified) yielded an INHIBITION of -78%.
For COc1ccc(F)cc1-c1ccccc1CC1(C(=O)O)CCOCC1, the INHIBITION was -130%.
In the case of Cc1nn(C)cc1CN(C)C(=O)c1ccncc1, the INHIBITION is reported as -130%.
COc1cc(C)ccc1OCC(=O)Nc1ccnc(OCCN(C)C)c1 gave an INHIBITION of -18.6%.
COc1ccc(C(=O)NCC2CCCN(C3CCOCC3)C2)c(O)c1 (stereo unspecified) gave an INHIBITION of -31.9%.
CCn1cc(CNC(=O)CC(C)C)cn1 was tested, and the INHIBITION was -153%.
COCc1noc(CN2CCCCC2CCc2cccs2)n1 (stereo unspecified) showed an INHIBITION of -172%.
c1ccc(C2CCCN(c3ncnc4c3CCNC4)CC2)cc1 (stereo unspecified) showed an INHIBITION of 61.2%.
Molecule CCc1nccn1C1CCCN(C(=O)c2cnn3cccnc23)C1 (stereo unspecified) has an INHIBITION of -64%.
With NC(=O)CC1CCN(C(=O)c2cccn2Cc2cccs2)CC1 the INHIBITION was -68.7%.
In the case of CC(=O)N1CCCC(c2ccc(Br)cn2)C1 (stereo unspecified), the INHIBITION is reported as -147%.
COc1ccnc(N2CCC(OCCN3CCCCC3)C2)n1 (stereo unspecified) showed an INHIBITION of 51.2%.
With CC(C)N1CCC2(C=C(C(=O)N(C)C)c3ccccc32)CC1 the INHIBITION was -3.5%.
For COCCN1CCN(CC(C)(O)c2cccc(C(F)(F)F)c2)CC1 (stereo unspecified), the INHIBITION was 20.5%.
With CC(C)NC(=O)CCN1CCCC1c1cccc2c1OCCO2 (stereo unspecified) the INHIBITION was 53.4%.
With CC(O)Cc1cn(CC2CCN(c3nccc4occc34)CC2)nn1 (stereo unspecified) the INHIBITION was -39.4%.
COc1ccc(S(=O)(=O)N2Cc3c(CN(C)C)nn(C)c3C2)cc1 was tested, and the INHIBITION was 40.7%.
Molecule CCCC(=O)N1CCCN(C(=O)c2oc(C)nc2C)CC1 has an INHIBITION of -111%.
O=C(O)c1cc(S(=O)(=O)Nc2ccc(F)cc2F)cc2c1OCCO2 gave an INHIBITION of -20.9%.
In the case of CNC(=O)c1cccc(CNC(C)c2cc(C)ccc2OC(F)F)c1 (stereo unspecified), the INHIBITION is reported as 60.1%.
Molecule CN1CCCCCC1C(=O)N1CCN(c2ccccc2C#N)CC1 (stereo unspecified) has an INHIBITION of 60.4%.
For O=C(c1ccc[nH]1)N1C[C@@H]2CC[C@H]1CN(C1Cc3ccccc3C1)C2, the INHIBITION was -60.5%.
In the case of COCCN1CCC(CNC(=O)C2(c3cccc(Cl)c3)CC2)C1 (stereo unspecified), the INHIBITION is reported as -0.48%.
Molecule C[C@]1(O)CN(CC(=O)N2CCCC2)CC[C@@H]1Oc1cccc(F)c1 has an INHIBITION of 25%.
With COc1ccc(C(=O)Nc2c(C(=O)N(C)C)nn(C)c2C)cc1 the INHIBITION was -64.8%.
In the case of COc1ccc(CN2C[C@H](OCC3CCOCC3)[C@H]3COC[C@H]32)cc1, the INHIBITION is reported as -12.7%.
CN(Cc1ccco1)C[C@@H]1OC[C@H]2CN(Cc3nccs3)CC[C@H]21 showed an INHIBITION of -48.2%.
Cc1noc(C)c1CNCC1CCN(CC(O)c2ccccc2)CC1 (stereo unspecified) gave an INHIBITION of 43.4%.
In the case of Cn1nccc1CNC(=O)Nc1cc(C(F)(F)F)c[nH]c1=O, the INHIBITION is reported as -32.9%.
O=C(Cc1ccsc1)N1CCCC(c2n[nH]c3ncccc23)C1 (stereo unspecified) was tested, and the INHIBITION was -37.1%.
With O=C(CC1CC1)N1CCO[C@H]2[C@H](OCCCn3cccn3)CC[C@@H]21 the INHIBITION was -14.6%.
Work on COc1ccc2c(c1)OC1(CCN(Cc3ccc(F)cc3)CC1)CC2=O yielded an INHIBITION of -50.5%.
With CO[C@H]1CCN(C(=O)Cc2ccccn2)[C@H]1Cc1ccncc1 the INHIBITION was -128%.
With CCC[C@@H]1CN(C(=O)c2cc(-c3cccs3)n(C)n2)C[C@H]1N(C)C the INHIBITION was -63%.
OCCN1CCc2[nH]nc(C(c3ccccc3)c3ccccc3)c2C1 gave an INHIBITION of 61.7%.
CN(Cc1cccnc1)C1CC2(CCN(Cc3ccccn3)CC2)C1 showed an INHIBITION of 10.3%.
Cc1cc2c(c(-c3cncc(C(=O)N4CCCC4)n3)c1)OC(CN)C2 (stereo unspecified) showed an INHIBITION of 4.12%.
Molecule Cc1noc(C)c1CN1CCCC(CN(C(=O)OC(C)(C)C)C(C)C)C1 (stereo unspecified) has an INHIBITION of 54.1%.
Molecule Cc1cnn(CCNCC(O)COc2ccc(C#N)cc2)c1 (stereo unspecified) has an INHIBITION of -106%.
For CN1CCOC(CNCc2csc(C3CCCCC3)n2)C1 (stereo unspecified), the INHIBITION was 58.6%.
For CN1CCCC1CCn1ccnc1-c1ccc2ccccc2n1 (stereo unspecified), the INHIBITION was 56.5%.
Molecule CC(C(=O)NCc1ccco1)N1CCN(Cc2nccn2C)CC1 (stereo unspecified) has an INHIBITION of -35.6%.
CCCC1CCCN(Cc2csc(-c3cnn(C)c3)n2)CC1 (stereo unspecified) gave an INHIBITION of 54.1%.
Work on Cc1ccc(CNCc2c[nH]nc2C(C)(C)C)c(OC2CCOC2)c1 (stereo unspecified) yielded an INHIBITION of 57%.
Molecule CCN1CCC2(CC1)CN(C(=O)c1cccnc1)c1ccc(Cl)cc12 has an INHIBITION of 13.4%.
Work on CC(C(=O)Nc1ccc(N2CCOCC2)nc1)n1cncn1 (stereo unspecified) yielded an INHIBITION of -27%.
CCC1(CC)Cc2ccccc2-c2nc(NCCO)[nH]c(=O)c21 was tested, and the INHIBITION was 1.11%.
Work on Cc1c[nH]nc1C1CCCN1Cc1nccn1C (stereo unspecified) yielded an INHIBITION of 57.3%.
CN1C(=O)c2cccc(NC(=O)c3cccc(S(C)(=O)=O)c3)c2C1=O showed an INHIBITION of -15.8%.
For COCCN1Cc2ccccc2C2(CCN(C(=O)c3ccco3)CC2)C1, the INHIBITION was -50.4%.
For Fc1ccc(CN2CCCC2Cn2cccn2)c2ncccc12 (stereo unspecified), the INHIBITION was 59.1%.
CCOC(=O)[C@]12CCCN(Cc3cccs3)C[C@H]1CN(C(C)C)C2 was tested, and the INHIBITION was 9.63%.
Cc1cc(N2CCC(Cc3ccccc3)CC2)nc(-c2ccncc2)n1 was tested, and the INHIBITION was -64.9%.
Molecule O=C1CC(c2ccc(F)cc2)c2cnn(C3CCCC3)c2N1 (stereo unspecified) has an INHIBITION of -115%.
O=C(NCCc1cccnc1)c1cn(CCN2CCNCC2)nn1 gave an INHIBITION of -75.5%.
For Cc1c(C)n(CC(O)CN2CCC(O)CC2)c2c(Cl)cccc12 (stereo unspecified), the INHIBITION was 44.9%.
For Cc1ccc(C(C)C(=O)N2CCCN(Cc3cscn3)CC2)cc1 (stereo unspecified), the INHIBITION was 57%.
For O=C1NCCN1C1CCN(Cc2coc(-c3ccc(F)cc3)n2)CC1, the INHIBITION was -71.8%.
For Cn1nc(C(=O)NCc2ccc(Cl)cc2)c2c1CCS(=O)(=O)C2, the INHIBITION was -79%.
For O=c1n(CCNc2cccc3ccccc23)nc2ccccn12, the INHIBITION was -149%.
c1cnc(N2CC3(CCN(C4CCOC4)CC3)c3ccccc32)nc1 (stereo unspecified) gave an INHIBITION of -101%.
Work on O=C(C(CNCc1cccc(O)c1)c1ccccc1)N1CCOCC1 (stereo unspecified) yielded an INHIBITION of -52.6%.
NC(=O)NCC(=O)N1C[C@@H]2CC[C@H]1CN(Cc1ccccc1)C2 showed an INHIBITION of -9.53%.
O=C(CCSC1CCc2ccccc2NC1=O)NCCCO (stereo unspecified) showed an INHIBITION of -7.35%.
Work on CCN(C)C[C@@H]1CN(C(=O)c2cc(C(F)(F)F)n[nH]2)C[C@@H]1CO yielded an INHIBITION of -5.31%.
Molecule O=C1CO[C@@H]2CN(CC3CC3)C[C@H]2N1Cc1cccc(F)c1 has an INHIBITION of -55%.
In the case of CO[C@@H]1CN(c2ccccc2)S(=O)(=O)[C@@]12CCN(Cc1ccccc1)C2, the INHIBITION is reported as -32.5%.
Work on Cc1nc(O)cc(C2CCN(Cc3cccc(F)c3F)C2)n1 (stereo unspecified) yielded an INHIBITION of -81.4%.
Molecule CC(C)n1c(=O)c2ccccc2n(CCCN(C)C)c1=O has an INHIBITION of 59.5%.
O=C1NCCCC[C@@H]1NC(=O)C1(N2CCCCC2)Cc2ccccc2C1 was tested, and the INHIBITION was -107%.
Work on Cc1cccc(C(=O)N2CC[C@]3(C[C@H](OCc4ccccn4)CO3)C2)c1 yielded an INHIBITION of -121%.
O=C(NCC(c1cccs1)N1CCOCC1)c1ccc(F)cc1Cl (stereo unspecified) gave an INHIBITION of -46.5%.
Work on CCc1nc(C2CCCN2CC(=O)NCCOc2ccccc2)no1 (stereo unspecified) yielded an INHIBITION of 58.6%.
Work on Cc1cccc(CNc2cc(C3CCCNC3)ccn2)n1 (stereo unspecified) yielded an INHIBITION of -46.7%.
Work on CCC(C)c1noc(C2CCN(C(=O)c3ccccn3)CC2)n1 (stereo unspecified) yielded an INHIBITION of -122%.
CC(OCC1CC1)C(=O)Nc1ncn(CC(=O)N2CCCCCC2)n1 (stereo unspecified) was tested, and the INHIBITION was 36.5%.
CC[C@H](C)[C@H](NC(=O)c1ccc(-n2cnnn2)cc1)C(=O)OC was tested, and the INHIBITION was -18.7%.
COCc1cn(C2CCN(CCC(C)c3ccccc3)CC2)nn1 (stereo unspecified) showed an INHIBITION of -46.3%.
Work on CCc1ccc(C(=O)N2CCC(Nc3ccc(C)nn3)CC2)o1 yielded an INHIBITION of -100%.
For CCCN(C(=O)c1ccncc1)c1nc2c(s1)CCc1c-2cnn1C, the INHIBITION was 55.6%.
Molecule O=C(c1ccccc1)N1CCCn2c(CN3CCCCC3)nnc2C1 has an INHIBITION of -94.3%.
